According to PubChem BioAssay AID1986 (Sanford-Burnham Center for Chemical Genomics, 2009):
The campaign covered roughly 290,000 compounds. About 890 (0.31%) were called active. No stated cut-off is given here; in the data, active means inhibition mostly above about 52% (no sharp cut-off); inactive means mostly below about 76%. For the sample, actives were picked, then their nearest neighbours and some compounds at random.

Test: cell-free HIV fusion peptide-binding blockers – biochemical, uHTS, fluorescence dequenching, primary screen (AID 1986)
Settings: 30 min, stronger effect = higher value
[1] = measured here: repeat confirmation average inhibition, at 18.6 µM

Row | SMILES | inhibition (at 20 µM) | inhibition [1] [%]
1 | O=C(O)CCCN1C(=O)/C(=C\c2ccco2)SC1=S | 53% (inactive) | 3.5
2 | Cc1nc(C2COc3ccccc3O2)sc1C(=O)O (configuration not stated) | 1.6% (inactive) | –
3 | COc1cc2ccccc2cc1C(=O)NC(=S)Nc1cc(C(=O)O)ccc1C | 51.6% (inactive) | -1.6
4 | O=C(N/N=C/c1cc(Br)ccc1O)c1ccncc1 | 3.3% (inactive) | –
5 | CC(C)(C)C(=O)N=C1SC2CS(=O)(=O)CC2N1c1ccc2c(c1)OCO2 (configuration not stated) | -0.3% (inactive) | –
6 | O=C1/C(=C/c2ccc(N3CCOCC3)o2)SC(=Nc2ccccc2)N1CCc1c[nH]c2ccccc12 | 37.2% (inactive) | –
7 | N#C/C(=C/c1ccc(N2CCCCC2)o1)C(=O)Nc1ccc2ccccc2c1 | 153% (inactive) | –
8 | CN(C)Cc1c(O)ccc2c1O/C(=C\C=C\c1ccccc1)C2=O | 77.7% (active) | 124
9 | O=C(O)c1ccc(-n2cccc2/C=N\NC(=O)c2cc3cc(Br)ccc3o2)cc1 | 50.1% (active) | –
10 | Cc1ccc(NC(=O)CSCc2cc(=O)n3cc(C)sc3n2)c(C)c1 | 0% (inactive) | –
11 | O=C(CN1C(=O)NC2(CCCC2)C1=O)Nc1cccc(Cl)c1Cl | 0.8% (inactive) | –
12 | CCOC(=O)COc1ccc(/C=C2/SC(=Nc3ccccc3)N(Cc3cccnc3)C2=O)cc1OC | -2.8% (inactive) | –
13 | CCC1=NN2C(=N)/C(=C\c3cccn3-c3ccc(C)cc3C)C(=O)N=C2S1 | 51% (active) | –
14 | Cc1cc(/C=C2\NC(=S)N(C)C2=O)ccc1N1CCCC1 | 143% (inactive) | –
15 | O=C(O)CC/C(=C\c1cccc(NC(=O)c2ccccc2Cl)c1)c1nc2ccccc2s1 | 64.7% (inactive) | 17.1
16 | CCCCN(C)CCNC(=O)c1ccc(Cn2c(=S)[nH]c3ccc(Br)cc3c2=O)cc1 | -3.1% (inactive) | –
17 | COc1cc(C(=O)NC(C)CCc2ccccc2)cc(OC)c1OC (configuration not stated) | -1.1% (inactive) | –
18 | CC(C)(C)c1cc(C(=O)C[n+]2ccc(C(=O)NCCCO)cc2)cc(C(C)(C)C)c1O | -4% (inactive) | –
19 | O=C(O)CCN1C(=O)/C(=C\c2ccc(-c3nc4ccccc4s3)o2)SC1=S | 73.9% (active) | –
20 | CC1C/C(=C/c2cccs2)C(=O)/C(=C/c2cccs2)C1 (configuration not stated) | 68.1% (active) | –
21 | CCCC1=C/C(=C/c2ccc(-c3ccccc3OC)o2)C(=O)O1 | 32% (inactive) | –
22 | COC(=O)c1cccc(NC(=O)/C=C/c2ccc([N+](=O)[O-])cc2)c1 | 0.8% (inactive) | –
23 | FC(F)(F)c1nc2cc3nc4ccccc4[nH]c3cc2n1 | 3.4% (inactive) | –
24 | CC(C)=C1C(=O)NN(c2ccc(C)c(Cl)c2)C1=O | 66.4% (active) | –

Row | SMILES | inhibition (at 20 µM) | inhibition [1] [%]
25 | CSc1nnc(-c2ccccc2N=Cc2c(C)[nH]n(-c3ccccc3)c2=O)c(=O)[nH]1 | 6% (inactive) | –
26 | Cc1oc2cc([N+](=O)[O-])c(O)c([N+](=O)[O-])c2c1C(=O)c1ccc(Br)cc1 | 51% (active) | –
27 | S=c1[nH]nc(-c2ccco2)n1/N=C/C=C/c1ccccc1 | 3.2% (inactive) | –
28 | Cc1cnc(C(=O)OCc2csc(CC(=O)Nc3ccccc3C)n2)cn1 | 1.8% (inactive) | –
29 | COc1ccc(-n2c(O)c(/C=N/n3cnnc3)c3ccccc3c2=O)cc1 | -1% (inactive) | –
30 | CC(=O)c1ccc2c(c1)C1C=CCC1C(C(=O)O)N2 (configuration not stated) | 58.7% (inactive) | 17.4
31 | Cc1cc2nc3c(=O)n(C4CCCCC4)c(=O)[nH]c3nc2cc1N | 66.8% (active) | –
32 | CN=C(Nc1ccc(C(=O)OC)s1)c1ccc(Cl)cc1 | 0.5% (inactive) | –
33 | CC(=O)c1cc(NC(=O)c2cccc(C(F)(F)F)c2)c(=O)oc1C | 0.8% (inactive) | –
34 | COc1ccccc1-n1c(C)cc(/C=C2/C(=N)N3C(=NC2=O)SN=C3S(C)(=O)=O)c1C | 58.1% (inactive) | 36.2
35 | COc1cc2c(cc1OC)CN(C(=O)c1sc(-c3cnccn3)nc1C)CC2 | 0.1% (inactive) | –
36 | O=C(Nc1c2c(nn1-c1ccc([N+](=O)[O-])cc1)CS(=O)(=O)C2)C1CC1 | 0.9% (inactive) | –
37 | CCCCOC(=O)Cn1c2ccc(OC)cc2c2nc3ccccc3nc21 | 53.3% (active) | 57.8
38 | Cc1ccc(C)c(N(C(=O)c2csnn2)C(C(=O)NC2CCCCC2)c2ccncc2)c1 (configuration not stated) | -2.4% (inactive) | –
39 | COc1ccc(-c2csc(NC(=O)c3ccccc3F)n2)cc1 | 0.1% (inactive) | –
40 | CC12C=CC(=O)C=C1CCC1C3CCC(O)(C(=O)CO)C3(C)CC3OC312 (configuration not stated) | -0.7% (inactive) | –
41 | CC(=O)Nc1ccc(NC(=O)CC2Nc3cccc4cccc(c34)NC2=O)cc1 (configuration not stated) | 67.6% (inactive) | -1.4
42 | O=C(O)c1ccc(COc2ccccc2/C=C2\NC(=O)N(Cc3ccccc3)C2=O)cc1 | 31.4% (inactive) | –
43 | CCc1ccc(-n2cccc2/C=C2/C(=N)N3C(=NC2=O)SN=C3S(C)(=O)=O)cc1 | 74.8% (active) | –
44 | COC(=O)Cn1ncc(N2C3CC(CC(C)(C)C3)C2C)c(Cl)c1=O (configuration not stated) | 1.1% (inactive) | –
45 | O=C(NCCN1C(=O)S/C(=C\c2ccc(OC(F)F)cc2)C1=O)[C@@H]1CCCN1C(=O)c1cccs1 | 0.1% (inactive) | –
46 | COC(=O)Cn1cc(/C=C/c2cc[n+](C)cc2)c2ccccc21 | 115% (active) | 96.1
47 | O=C(CC1SC(=O)N(Cc2ccccc2Cl)C1=O)Nc1nccs1 (configuration not stated) | -0.8% (inactive) | –
48 | COCC(C)n1c(SCC(=O)c2cc(C)n(C)c2C)nc2ccccc2c1=O (configuration not stated) | 0.2% (inactive) | –
